Experimental findings from PubChem BioAssay (NCI) are described below.

About 79,000 compounds went through this panel and 15% of them were active in at least one assay; those are over-represented in the sample as a whole. Unmarked numbers belong to inactive results. No stated cut-off is given here; in the data, active means growth inhibition above about 70%; inactive means the rest.

A short description of the test: NCI Yeast Anticancer Drug Screen. Data for the rad50 strain (AID 155).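 Further: 0% = growth of vehicle-only cultures of the same strain.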 The settings on record: S. cerevisiae rad50 strain growth inhibition; at 50.0 µM; hits give high values. In a few lines: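 Vehicle-treated cultures provide the reference for the growth inhibition reported for compound-exposed, repair-deficient yeast.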
Turning to `CC1(CCOCc2ccccc2)NC(=O)N(CCC#N)C1=O` (stereo not drawn), the growth inhibition is 6.9%.

On to `CC(C)CC(O)CC(C)C`, for which the growth inhibition is 1.25%.

As for `CC1(C)CC2=C(Sc3ccccc3N2)C(=O)C1C(=O)C(=O)Nc1cc(Cl)ccc1Cl` (stereo not drawn), the growth inhibition is -1.3%.

Take `Brc1cc2c(cc1CC1CCCCO1)OCO2` (stereo not drawn): the growth inhibition was -6.5%.

With `COc1ncc(/C=C2\OC(=O)c3ccccc32)c(OC)n1`, the growth inhibition is 1.6%.

In the case of `CCCCOCCOCCOC(=O)C(C)O` (stereo not drawn), the growth inhibition was -5.6%.

Regarding `Cn1c(-c2ccccc2)cc(=O)cc1-c1ccccc1`, the growth inhibition was -22.9%.

In the case of `COc1cc(/C=N\N=C(/C)c2ccc(C)cc2C)cc(OC)c1OC`, the growth inhibition was 21.4%.

`CNN=C(C)C`: the growth inhibition is -2.15%.

As to `CC(N)C(C)(C)O` (stereo not drawn), the growth inhibition is -2.1%.

Consider `OC(c1ccccc1)(c1ccccc1)c1ccccc1CNc1ccccc1`, for which the growth inhibition was 45.5%.

In the case of `O=C(O)/C(=C\c1ccncc1)c1cccc2ccccc12`, the growth inhibition was 0.85%.

Take `CC(=O)OCC(OC(C)=O)C(OC1OC(COC(C)=O)C(OC(C)=O)C(OC(C)=O)C1OC(C)=O)C(OC(C)=O)c1cnn(-c2ccccc2)n1` (stereo not drawn): the growth inhibition is -10.7%.

As for `Cc1cccc(C)c1/[N+]([O-])=C/c1cccc([N+](=O)[O-])c1`, the growth inhibition was -1.8%.

In the case of `CCCC(O)C(C)C(C)O` (stereo not drawn), the growth inhibition was -28.5%.

`Nc1ccc(S(=O)(=O)Nc2nccs2)cc1`: the growth inhibition was -0.6%.

Take `COc1ccc(C2c3cc4c(cc3OC(C)(OC)C2C)OCO4)cc1` (stereo not drawn): the growth inhibition was -33.5%.

Take `COc1ccc(OC)c(NC(=O)Nc2ccc(I)cc2)c1`: the growth inhibition is 46.8%.
